Test results reported in PubChem BioAssay AID1159580 (chemical genetic matrix, 2015).
Screen size: about 5,500 compounds; about 2,000 (36%) were called active. Inconclusive results (about 18%) are left out. Cut-off read from the data, not from the text of the source: active = normalized growth mostly below about 0.91 (no sharp cut-off); inconclusive = no clear call, values can overlap the other calls; inactive = mostly above about 0.92. The list shows a part of the results.

Assay: chemical genetic growth profiling, strain panel (AID 1159580);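 note: tested at 20 µM; growth read once vehicle control cultures reached saturation at 30 °C; 1 = growth at the plate median or of vehicle wells; lower values mean less growth of the strain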
Conditions: growth OD

Measured: normalized growth

O=C1C(O)=C(O)C(=O)C(O)=C1O
inactive: S. cerevisiae deletion strains, locus YJR075W, strain HOC1, stronger effect = lower value 0.999 | S. cerevisiae deletion strains, locus YKL009W, strain mrt4, stronger effect = lower value 0.983 | S. cerevisiae deletion strains, locus YKL068W, stronger effect = lower value 0.979 | S. cerevisiae deletion strains, locus YKL085W, strain MDH1 (second series), stronger effect = lower value 0.956 | S. cerevisiae deletion strains, locus YKL085W, strain MDH1, stronger effect = lower value 0.956 | S. cerevisiae deletion strains, locus YKL160W, strain elf1, stronger effect = lower value 1.03 | S. cerevisiae deletion strains, locus YKL190W, strain CNB1, stronger effect = lower value 0.98 | S. cerevisiae deletion strains, locus YKR001C, strain vps1, stronger effect = lower value 0.995 | S. cerevisiae deletion strains, locus YKR026C, strain gcn3, stronger effect = lower value 1.02 | S. cerevisiae deletion strains, locus YKR091W, strain srl3, stronger effect = lower value 0.999 | S. cerevisiae deletion strains, locus YLL001W, strain dnm1, stronger effect = lower value 1.01 | S. cerevisiae deletion strains, locus YLL026W, stronger effect = lower value 1.02 | S. cerevisiae deletion strains, locus YLL041C, strain sdh2, stronger effect = lower value 1.01 | S. cerevisiae deletion strains, locus YLR027C, strain aat2, stronger effect = lower value 1.02 | S. cerevisiae deletion strains, locus YLR039C, strain RIC1, stronger effect = lower value 0.957 | S. cerevisiae deletion strains, locus YLR058C, strain SHM2, stronger effect = lower value 0.98 | S. cerevisiae deletion strains, locus YLR102C, strain apc9, stronger effect = lower value 0.989 | S. cerevisiae deletion strains, locus YLR113W, strain HOG1, stronger effect = lower value 0.969 | S. cerevisiae deletion strains, locus YLR221C, strain rsa3, stronger effect = lower value 1 | S. cerevisiae deletion strains, locus YLR258W, strain gsy2, stronger effect = lower value 1.03 | S. cerevisiae deletion strains, locus YLR262C, strain YPT6 (second series), stronger effect = lower value 0.995 | S. cerevisiae deletion strains, locus YLR262C, strain YPT6, stronger effect = lower value 0.946 | S. cerevisiae deletion strains, locus YLR268W, strain sec22, stronger effect = lower value 0.964 | S. cerevisiae deletion strains, locus YLR320W, strain mms22, stronger effect = lower value 1.01 | S. cerevisiae deletion strains, locus YLR330W, strain CHS5, stronger effect = lower value 1.01 | S. cerevisiae deletion strains, locus YLR342W, strain FKS1 (second series), stronger effect = lower value 1.07 | S. cerevisiae deletion strains, locus YLR342W, strain FKS1, stronger effect = lower value 1.01 | S. cerevisiae deletion strains, locus YLR357W, strain rsc2, stronger effect = lower value 0.989 | S. cerevisiae deletion strains, locus YLR370C, strain arc18, stronger effect = lower value 1.01 | S. cerevisiae deletion strains, locus YLR371W, strain rom2, stronger effect = lower value 1 | S. cerevisiae deletion strains, locus YLR384C, strain iki3, stronger effect = lower value 1.03 | S. cerevisiae deletion strains, locus YLR418C, strain cdc73, stronger effect = lower value 0.944 | S. cerevisiae deletion strains, locus YML016C, strain PPZ1, stronger effect = lower value 0.988 | S. cerevisiae deletion strains, locus YML032C, strain rad52, stronger effect = lower value 1.01 | S. cerevisiae deletion strains, locus YML120C, strain ndi1, stronger effect = lower value 1.01 | S. cerevisiae deletion strains, locus YML124C, strain tub3, stronger effect = lower value 0.997 | S. cerevisiae deletion strains, locus YMR058W, strain fet3, stronger effect = lower value 1.02 | S. cerevisiae deletion strains, locus YMR078C, strain ctf18, stronger effect = lower value 0.995 | S. cerevisiae deletion strains, locus YMR125W, strain sto1, stronger effect = lower value 1.02 | S. cerevisiae deletion strains, locus YMR129W, stronger effect = lower value 1.01 | S. cerevisiae deletion strains, locus YMR205C, strain PFK2, stronger effect = lower value 1 | S. cerevisiae deletion strains, locus YMR223W, strain ubp8, stronger effect = lower value 1.03 | S. cerevisiae deletion strains, locus YMR231W, strain pep5, stronger effect = lower value 1 | S. cerevisiae deletion strains, locus YMR263W, strain SAP30, stronger effect = lower value 0.96 | S. cerevisiae deletion strains, locus YMR307W, strain GAS1, stronger effect = lower value 1.03 | S. cerevisiae deletion strains, locus YNL067W, strain RPL9B, stronger effect = lower value 0.969 | S. cerevisiae deletion strains, locus YNL071W, strain lat1, stronger effect = lower value 1.02 | S. cerevisiae deletion strains, locus YNL128W, strain TEP1, stronger effect = lower value 0.944 | S. cerevisiae deletion strains, locus YNL153C, strain GIM3, stronger effect = lower value 0.956 | S. cerevisiae deletion strains, locus YNL183C, strain NPR1, stronger effect = lower value 0.927 | S. cerevisiae deletion strains, locus YNL209W, strain ssb2, stronger effect = lower value 1 | S. cerevisiae deletion strains, locus YNL233W, strain BNI4, stronger effect = lower value 0.982 | S. cerevisiae deletion strains, locus YNL248C, strain rpa49, stronger effect = lower value 1.05 | S. cerevisiae deletion strains, locus YNL250W, strain rad50, stronger effect = lower value 0.966 | S. cerevisiae deletion strains, locus YNL271C, strain bni1, stronger effect = lower value 0.998 | S. cerevisiae deletion strains, locus YNL298W, strain CLA4, stronger effect = lower value 0.98 | S. cerevisiae deletion strains, locus YNL307C, strain MCK1, stronger effect = lower value 1.02 | S. cerevisiae deletion strains, locus YNL322C, strain KRE1 (second series), stronger effect = lower value 1.02 | S. cerevisiae deletion strains, locus YNL322C, strain KRE1, stronger effect = lower value 0.98 | S. cerevisiae deletion strains, locus YNR049C, strain mso1, stronger effect = lower value 1.01 | S. cerevisiae deletion strains, locus YNR052C, strain pop2, stronger effect = lower value 1.02 | S. cerevisiae deletion strains, locus YOL006C, strain TOP1, stronger effect = lower value 0.968 | S. cerevisiae deletion strains, locus YOL012C, strain htz1 0.781 | S. cerevisiae deletion strains, locus YOL147C, strain pex11, stronger effect = lower value 0.993 | S. cerevisiae deletion strains, locus YOR001W, strain rrp6, stronger effect = lower value 0.999 | S. cerevisiae deletion strains, locus YOR061W, strain CKA2, stronger effect = lower value 0.961 | S. cerevisiae deletion strains, locus YOR069W, strain VPS5, stronger effect = lower value 1 | S. cerevisiae deletion strains, locus YOR070C, strain gyp1, stronger effect = lower value 1.01 | S. cerevisiae deletion strains, locus YOR080W, strain dia2, stronger effect = lower value 1.02 | S. cerevisiae deletion strains, locus YOR083W, strain WHI5, stronger effect = lower value 0.984 | S. cerevisiae deletion strains, locus YOR106W, strain vam3, stronger effect = lower value 1.02 | S. cerevisiae deletion strains, locus YOR136W, strain idh2, stronger effect = lower value 0.999 | S. cerevisiae deletion strains, locus YOR144C, strain elg1, stronger effect = lower value 0.989 | S. cerevisiae deletion strains, locus YOR184W, strain ser1, stronger effect = lower value 1.08 | S. cerevisiae deletion strains, locus YOR231W, strain MKK1, stronger effect = lower value 0.987 | S. cerevisiae deletion strains, locus YOR265W, strain rbl2, stronger effect = lower value 1.01 | S. cerevisiae deletion strains, locus YOR270C, strain vph1, stronger effect = lower value 1.05 | S. cerevisiae deletion strains, locus YOR290C, strain snf2, stronger effect = lower value 1.02 | S. cerevisiae deletion strains, locus YOR316C, strain cot1, stronger effect = lower value 0.988 | S. cerevisiae deletion strains, locus YPL051W, strain arl3, stronger effect = lower value 1.01 | S. cerevisiae deletion strains, locus YPL055C, strain LGE1, stronger effect = lower value 0.898 | S. cerevisiae deletion strains, locus YPL078C, strain atp4, stronger effect = lower value 1.03 | S. cerevisiae deletion strains, locus YPL106C, strain sse1, stronger effect = lower value 1.03 | S. cerevisiae deletion strains, locus YPL240C, strain hsp82, stronger effect = lower value 1.01 | S. cerevisiae deletion strains, locus YPL241C, strain CIN2, stronger effect = lower value 0.991 | S. cerevisiae deletion strains, locus YPL256C, strain CLN2, stronger effect = lower value 0.964 | S. cerevisiae deletion strains, locus YPR119W, strain clb2, stronger effect = lower value 0.996 | S. cerevisiae deletion strains, locus YPR141C, strain kar3, stronger effect = lower value 0.952 | S. cerevisiae deletion strains, locus YPR163C, strain tif3, stronger effect = lower value 0.998 | S. cerevisiae deletion strains, locus YPR167C, strain met16, stronger effect = lower value 0.99 | S. cerevisiae deletion strains, strain wtn01, stronger effect = lower value 0.994 | S. cerevisiae strains, strain wild type, stronger effect = lower value 0.989
